# Screens (PubChem)
# Hits are enriched below; roughly 2.4% of the tested compounds scored in any of these assays.
# D2 PAM-1: D2 dopamine receptor (human) potentiation; P14416; HEK293 T-REx D2, calcium flux, EC20 dopamine potentiation; potentiation, % at 10 µM; 340,000 compounds, 0.34% hits; AID 485347;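 active = potentiation over 3 SD above the plate norm, cut at about 30% in these data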; note: 0% is about no effect
# Target sequence (P14416 whole entry, looked up): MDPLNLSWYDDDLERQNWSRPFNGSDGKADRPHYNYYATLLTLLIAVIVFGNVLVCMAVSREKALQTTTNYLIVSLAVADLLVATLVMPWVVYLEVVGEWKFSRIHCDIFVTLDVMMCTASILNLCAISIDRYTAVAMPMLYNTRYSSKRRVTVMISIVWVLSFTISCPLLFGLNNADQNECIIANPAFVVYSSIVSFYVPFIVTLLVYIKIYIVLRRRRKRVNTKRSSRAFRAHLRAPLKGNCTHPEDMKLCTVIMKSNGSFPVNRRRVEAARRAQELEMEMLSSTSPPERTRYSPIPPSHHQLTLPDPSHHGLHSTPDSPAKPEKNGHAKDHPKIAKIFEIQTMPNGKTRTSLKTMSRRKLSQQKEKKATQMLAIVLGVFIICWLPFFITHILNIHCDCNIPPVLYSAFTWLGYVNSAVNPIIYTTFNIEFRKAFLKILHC
#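 Cells plated with tetracycline inducer and held overnight at 30 C; calcium dye loaded 30–90 min at room temperature; baseline taken, compound added and read 180 s; EC20 dopamine then added and read 180 s.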
# D2 antag: D2 dopamine receptor (human) antagonism; HEK293 TREx D2 cells, calcium flux, dopamine EC80; inhibition, % at 10 µM; 340,000 compounds, 2% hits; in the data active = inhibition above about 30%; inactive = below that, where a call was filed; note: 0% is about no effect
#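 Calcium mobilization kinetics were recorded at 1 s intervals in tetracycline-induced HEK293 T-REx D2 cells, first for 180 s after compound addition and then 180 s after EC80 dopamine.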
# D2 ag-1: agonists of human D2 dopamine receptor; AID 485358; HEK293 T-REx D2 cells, calcium flux agonist mode; activation, % at 2 µM; 340,000 compounds, 0.53% hits;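 active = activation over 3 SD above normal in the single-dose calcium agonist read, cut at about 30% in these data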; note: 0% is about no effect
#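 Agonism is scored from calcium flux in a force-coupled, inducible HEK293 cell line expressing D2, read kinetically for 180 s after compound addition against dopamine controls.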
# D2 PAM-2: potentiates the human D2 dopamine receptor allosterically. potentiation, % (concentration not given with the values). AID 624464. 360,000 compounds, 0.23% hits. DiscoveRx D2 beta-arrestin cells, luminescence, 90 min; 100% = 57 uM dopamine signal; in the data active = potentiation above about 50%; inconclusive = mostly about 30% to 49%
#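 PathHunter D2 cells, attached overnight at 37 deg C, received compound in DMSO plus dopamine at EC20 (50 nM final) for 90 min at 37 deg C. Beta-arrestin recruitment was read as luminescence after 1 h with detection reagent at ambient temperature.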
# D2 ag-2: agonists of human D2 dopamine receptor (beta-arrestin) | 360,000 compounds, 0.084% hits | activation, % (test concentration not listed) | DiscoveRx PathHunter D2 beta-arrestin, luminescence, 90 min; 100% = 57 uM dopamine signal | P14416; in the data active = activation above about 40%; inconclusive = between about 15% and that limit
#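 DiscoveRx PathHunter D2 beta-arrestin cells (2,100/well) attached overnight, then compound-stimulated 90 min at 37 C in HBSS/10 mM HEPES/0.1% Tween-20 buffer; beta-galactosidase complementation read by luminescence after 1 h at ambient temperature. Dopamine 57 uM final (EC100) as control.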
# D3 ag: confirmation of human D3 dopamine receptor agonists, beta-arrestin | shares compounds with D2 ag-1 | DiscoveRx D3 beta-arrestin cells, luminescence, 90 min | Potency, µM (highest dose often 76.9 µM), for inactives: top-dose activation, most hits filed as activators | 2,300 compounds, 4% hits | AID 720506;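 note: potency is the fitted concentration of half-maximal effect; 100% = dopamine control response; nearly all actives have a fitted effect of over 70% in size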
# D2 ag-3: D2 receptor agonism, beta-arrestin counterscreen | shares compounds with D2 ag-1 | DiscoveRx PathHunter D2 beta-arrestin, luminescence, 90 min; response scale: percent relative to full dopamine signal | Potency, µM (highest dose often 76.9 µM), inactives show top-dose activation, actives largely listed as activators | 2,300 compounds, 5.9% hits | AID 720507; note: potency is the fitted concentration of half-maximal effect; % of control where 0% means no effect; nearly all actives have a fitted effect of over 70% in size
# * hit, by the source's call; u = inconclusive; x = not tested or not shown; ! = repeats disagree. Unless noted, calls come from the whole dose curve; as a rule, active = well fitted activation curve with a large enough effect; inconclusive = small, poorly fitted or top-dose-only effect; inactive = flat fitted curve, though single readings scatter.
SMILES,D2 PAM-1,D2 antag,D2 ag-1,D2 PAM-2,D2 ag-2,D3 ag,D2 ag-3
CN(C(=O)CSc1nc2ccc(NC(=O)c3ccco3)cc2s1)c1ccccc1,1,x,0,x,x,x,x
COc1ccc(S(=O)(=O)Nc2cc3c(cc2NCc2ccccc2)n(C)c(=O)n3C)cc1OC,19,x,0,x,x,x,x
COc1ccccc1OCCNC(=O)CCNC(=O)c1ccccc1OC,4,26,0,9,-2,-4%,-3%
CCCn1c(=O)n(-c2ccccc2Cl)c(=O)c2sc3ccccc3c21,25,x,x,x,x,x,x
Cn1c(CCN2CCN(c3ccccn3)CC2)nc2cc(NC(=O)COc3ccc(Cl)cc3)ccc21,2,37*,-1,-20,11,26%,u
O=C(Nc1cn(-c2ccccc2)nc1-c1ccc(Cl)cc1)c1ccccc1,7,-11,-1,-6,-2,x,x
O=S(=O)(c1ccccc1F)N1CCN(CCOc2ccccc2)CC1,-21,39*,31*,-28,-1,21%,16%
CC(=O)c1cccc(S(=O)(=O)N2CCN(CCOc3ccccc3)CC2)c1,-22,1,49*,-12,3,u,15%
O=C(O)c1ccc([N+](=O)[O-])cc1,x,x,x,-3,-1,x,x
O=C(CCCCCNC(=O)c1ccccc1Br)N=Nc1c(O)[nH]c2ccccc12,7,5,28,-7,6,-2%,5%
Cc1n[nH]c(C)c1S(=O)(=O)N1CCC(C(=O)N2CCn3c2nc2ccccc23)CC1,-8,39*,48*,-34,-7,-29%,-12%
CCN1C=CC2=C(C#N)C(N)C(C#N)(C#N)C(c3ccccc3C(F)(F)F)C2C1 (stereo not given),14,14,3,-13,-8,-1%,-3%
Cc1ccc(Cl)cc1NC(=O)Cn1c(=O)n(C(C)C)c(=O)c2oc3ccccc3c21,-2,x,1,x,x,x,x
c1ccc(OCCN2CCOCC2)cc1,3,13,38*,-2,0,-1%,5%
O=C(NCCCN1CCN(c2cccc(Cl)c2)CC1)c1cnn(-c2ccc(F)cc2)c1-n1cccc1,-5,x,-1,x,x,x,x
COc1ccccc1NC(=S)N1CCN(c2ccccn2)CC1,x,x,x,-9,1,-2%,6%
O=C(NC(=S)N1CCN(Cc2ccccc2)CC1)c1ccco1,-4,20,70*,-3,5,-1%,0%
COc1ccc(OCC(O)CN2CCN(c3ncccn3)CC2)cc1 (stereo not given),-20,62*,70*,-19,u,u,u
CC1CN(C(=O)c2ccccc2OCc2ccc(Cl)cc2Cl)CC(C)O1 (stereo not given),-6,-15,0,-2,-3,-7%,-2%
O=S(=O)(NCCc1csc(-c2cccnc2)n1)c1cc(F)ccc1F,1,39*,-1,-6,2,1%,2%
O=C(Nc1ccnn1C1CCN(CCCc2ccccc2)CC1)c1ccccc1,-15,44*,17,-7,-1,-4%,5%
Cc1ccc(S(=O)(=O)CCC(=O)Nc2cccc(S(=O)(=O)N3CCCCCC3)c2)cc1,-7,6,-1,0,-7,8%,11%
Cc1ccc(CN2CCCn3nc(C(=O)NCCc4ccccc4Cl)cc3C2=O)cc1,-3,x,x,x,x,x,x
O=C(c1ccco1)N1CCN(CC2CC3C=CC2C3)CC1 (stereo not given),x,84*,24,u,42*,u,u
Cn1nc(C(F)(F)F)c(-c2ccc(F)cc2)c1NC(=O)c1ccco1,-3,-6,0,-3,1,1%,2%
SMILES,D2 PAM-1,D2 antag,D2 ag-1,D2 PAM-2,D2 ag-2,D3 ag,D2 ag-3
Cc1ccc(C(=O)CCC(=O)OCC(=O)NNC(=O)c2ccc([N+](=O)[O-])cc2)cc1,x,x,x,28,1,0%,5%
CCCC(c1nnnn1Cc1ccc(OC)cc1)N1CCN(c2ccccc2)CC1 (stereo not given),-10,8,45*,-5,u,-5%,u
Cc1cccc(C(=O)NCCCNC(=O)c2cccc(C)c2)c1,-6,7,0,-13,-3,x,x
CC1=Nc2ccccc2/C1=C/c1sc(=N)n(-c2nccs2)c1O,-4,-12,10,-27,-3,-16%,-10%
COc1ccccc1N1CC(C(=O)Nc2nc(C)cs2)CC1=O (stereo not given),-9,7,0,-17,-3,x,x
CN(C)CCNc1ncnc2oc(-c3ccccc3)c(-c3ccccc3)c12,-11,-3,0,-16,-8,x,x
COC(=O)c1[nH]c2cc(OC)ccc2c1NC(=O)CCN1CCN(c2cccc(C)c2C)CC1,-8,57*,1,-11,-1,8%,-1%
S=C(Nc1ccc(Br)cc1Cl)N1CCN(c2ccccn2)CC1,-13,-6,57*,-16,2,5%,27%
Cc1ccccc1-n1nnnc1Sc1nnnn1-c1ccccc1,2,12,0,-10,-1,x,x
O=[N+]([O-])c1cc([N+](=O)[O-])c(Oc2cc(F)ccc2F)cc1NN1CCCCC1,-9,-3,-1,-1,-2,x,x
CCC(C(=O)N1CCN(Cc2ccc3c(c2)OCO3)CC1)n1c(=O)[nH]c2ccccc2c1=O (stereo not given),-9,3,46*,-9,-9,-3%,5%
Cc1ccc2[nH]c3c(N4CCN(Cc5ccc6c(c5)OCO6)CC4)ncnc3c2c1,-13,x,x,x,x,x,x
O=c1/c(=C\c2cc([N+](=O)[O-])cc([N+](=O)[O-])c2O)sc2nc3ccccc3n12,-9,31*,0,20,4,-2%,1%
COc1ccc(C(=O)CCN2CCN(c3ccccc3F)CC2)cc1,-25,82*,28,-35,2,4%,0%
Cc1cc(OCC(=O)Nc2cnn(CCCC(=O)O)c2)ccc1[N+](=O)[O-],15,13,0,-1,-4,x,x
Cc1sc2nc(CSCC(=O)Nc3ccc(Cl)cc3F)[nH]c(=O)c2c1C,1,2,0,14,-5,-4%,-6%
O=C(CCN1C(=O)c2ccccc2Sc2ncccc21)Nc1ccc(F)cc1F,5,x,1,x,x,x,x
O=C1CSC(=Nc2ccccc2)N1Cc1ccccc1,x,x,x,-7,2,-5%,-1%
CC(C)NC[C@@H](O)c1ccc(O)c(O)c1,-2,-19,16,23,3,u,24%
COc1ccccc1N1CCN(C2CCCN(C(=O)c3csc(C)n3)C2)CC1 (stereo not given),10,3,0,-30,-6,x,x
OCC1(Cc2cccc(C(F)(F)F)c2)CCN(Cc2cc3ccccc3o2)CC1,-17,22,49*,12,51*,u,40µM*
COc1ccc(C)cc1NC(=O)CCN1CCN(c2ccccc2F)CC1,-24,80*,74*,18,9,-4%,u
